Experimental data as given in the supplement of paper PMC10515830.
Counter-ions that a name gives are not always drawn.

Columns and labels:
Details in all cases: 10 µM; exposure time 6 h
[1] = test system: Danio rerio larvae (5 dpf); assay: difference in excitability vs DMSO (percentage points); higher = more excitable than DMSO
How it was run: (§1)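 Wild-type 5 dpf zebrafish larvae in 96-well plates were given 100 µL egg water containing library compound at 10 µM final for 6 h. After 3 h of exposure, plates at 28.5 ℃ were photographed every 6 s during a 3-h programme of moving lines and 100 ms, 400Hz tones. Z-LaP Tracker (a DeepLabCut model) quantified each behaviour, averaged over 48 larvae per compound. Values are the compound mean minus the DMSO-vehicle control, in percentage points.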

[2] = test system: Danio rerio larvae (5 dpf); assay: difference in startle response vs DMSO (percentage points); higher = stronger startle than DMSO
How it was run: as §1

[3] = test system: Danio rerio larvae (5 dpf); assay: difference in activity during first hour vs DMSO (percentage points); higher = more activity than DMSO
How it was run: as §1

[4] = test system: Danio rerio larvae (5 dpf); assay: difference in habituation to acoustic stimuli vs DMSO (percentage points); higher = more habituation than DMSO
How it was run: as §1

[5] = test system: Danio rerio larvae (5 dpf); assay: difference in combined optomotor response to red, green and blue moving lines vs DMSO (percentage points); higher = stronger optomotor response than DMSO
How it was run: as §1

| Structure (SMILES) | difference in excitability [1] | difference in startle response [2] | difference in activity during first hour [3] | difference in habituation to acoustic stimuli [4] | difference [5] |
| --- | --- | --- | --- | --- | --- |
| CC(C)(C)NC(=O)[C@@H]1C[C@@H]2CCCC[C@@H]2CN1C[C@@H](O)[C@H](Cc1ccccc1)NC(=O)[C@H](CC(N)=O)NC(=O)c1ccc2ccccc2n1 [Saquinavir (mesylate)] | 9.2 | -1.02 | 0.593 | 0.0845 | -1.01 |
| Cc1cnc(NC(=O)C2=C(O)c3ccccc3S(=O)(=O)N2C)s1 [Meloxicam] | 5.53 | 6.51 | -3.33 | 3.11 | 4.63 |
| COC(=O)/C=C/C(=O)OC [Dimethyl fumarate] | 19.8 | -1.87 | 20.1 | -2.23 | 12 |
| COc1cc2/c(=N/c3ccc(Br)cc3F)nc[nH]c2cc1OCC1CCN(C)CC1 [Vandetanib] | 12.1 | -1.93 | -4.76 | 5.41 | 6.09 |
| COc1c(C)c2c(c(O)c1C/C=C(\C)CCC(=O)O)C(=O)OC2 [Mycophenolic Acid] | 2.6 | 4.16 | -1.66 | -0.729 | 8.73 |
| CC(C)CN(C[C@@H](O)[C@H](Cc1ccccc1)NC(=O)O[C@H]1CO[C@H]2OCC[C@H]21)S(=O)(=O)c1ccc(N)cc1 [Darunavir] | -1.86 | 0.437 | 0.73 | 2.66 | 5.61 |
| COC(=O)CCc1ccc(OCC(O)CNC(C)C)cc1 (stereo not given) [Esmolol (hydrochloride)] | -2.69 | 4.98 | 5.19 | -2.83 | 10.6 |
| CN(C)CCCN1c2ccccc2Sc2ccc(Cl)cc21 [Chlorpromazine (hydrochloride)] | 12.6 | -0.58 | 13.4 | -8.52 | 6.64 |
| N#C[C@@H]1C[C@@H]2C[C@@H]2N1C(=O)[C@@H](N)C12CC3CC(CC(O)(C3)C1)C2 [Saxagliptin (hydrochloride)] | 4.61 | -1.75 | 11.5 | 5.75 | 2.16 |
| C[C@@H](O)[C@@H]1NC(=O)[C@H](CCCCN)NC(=O)[C@@H](Cc2c[nH]c3ccccc23)NC(=O)[C@H](Cc2ccccc2)NC(=O)[C@@H](NC(=O)[C@H](N)Cc2ccccc2)CSSC[C@@H](C(=O)N[C@H](CO)[C@@H](C)O)NC1=O [Octreotide (acetate)] | 11.3 | -0.00387 | -5.09 | -0.654 | 0.73 |
| COC(=O)c1ccc2c(c1)NC(=O)/C2=C(\Nc1ccc(N(C)C(=O)CN2CCN(C)CC2)cc1)c1ccccc1 | 16.7 | -5.51 | -11.1 | 1.6 | 3.92 |
| CC(=O)O[C@@]12CO[C@@H]1C[C@H](O)[C@@]1(C)C(=O)[C@H](O)C3=C(C)[C@@H](OC(=O)[C@H](O)[C@@H](NC(=O)OC(C)(C)C)c4ccccc4)C[C@@](O)([C@@H](OC(=O)c4ccccc4)[C@H]21)C3(C)C [Docetaxel (hydrate)] | 4.98 | -2.23 | -2.75 | -0.117 | -1.11 |
| CC(C)N(CCCCOCC(=O)NS(C)(=O)=O)c1cnc(-c2ccccc2)c(-c2ccccc2)n1 | 11.4 | 6.8 | -3.12 | 5.08 | 2.84 |
| CO[C@H]1C(=O)[C@]2(C)[C@@H](OC)C[C@H]3OC[C@@]3(OC(C)=O)[C@H]2[C@H](OC(=O)c2ccccc2)[C@]2(O)C[C@H](OC(=O)[C@H](O)[C@@H](NC(=O)OC(C)(C)C)c3ccccc3)C(C)=C1C2(C)C [Cabazitaxel] | 6.19 | 4.59 | 13.7 | 3.39 | 2.83 |
| Cc1cccc(CN2CCN(C(c3ccccc3)c3ccc(Cl)cc3)CC2)c1 (stereo not given) [Meclizine (hydrochloride)] | 6.31 | -8.4 | 21.1 | -9.92 | -14.3 |
| OC[C@H]1O[C@@H](O[C@@H]2[C@@H](CO)OC(O)(CO)[C@H]2O)[C@H](O)[C@@H](O)[C@H]1O (mixture of isomers) [Lactulose] | 2.43 | -1.72 | -2.1 | -4.39 | -4.94 |
| Cc1ccccc1N1C(=O)c2cc(S(N)(=O)=O)c(Cl)cc2NC1C (stereo not given) [Metolazone] | 5.2 | 4.85 | -12.7 | 0.578 | 1.31 |
| O=C(c1cc(Cc2n[nH]c(=O)c3ccccc23)ccc1F)N1CCN(C(=O)C2CC2)CC1 [Olaparib] | -5.41 | -4.44 | 2.13 | -3.55 | 4.86 |
| Clc1ccccc1C(c1ccccc1)(c1ccccc1)n1ccnc1 [Clotrimazole] | -0.151 | 4.37 | -19.1 | -10.2 | -12.6 |
| Cn1nnc(-c2ccc(-c3ccc(N4C[C@H](COP(=O)(O)O)OC4=O)cc3F)cn2)n1 [Tedizolid Phosphate] | -1.24 | 8.42 | 3.68 | 2.23 | 0.136 |
| CCOc1nc2cccc(C(=O)OCc3oc(=O)oc3C)c2n1Cc1ccc(-c2ccccc2-c2noc(=O)[nH]2)cc1 [Azilsartan Medoxomil] | 6.47 | -1.67 | -8.07 | 5.02 | -2.25 |
| COc1ccccc1Oc1c(NS(=O)(=O)c2ccc(C(C)(C)C)cc2)nc(-c2ncccn2)nc1OCCO [Bosentan] | 11.1 | -7.54 | 2.38 | 2.24 | -0.979 |
| Cc1cc(C(=O)NNCc2ccccc2)no1 [Isocarboxazid] | 9.42 | 3.52 | -14 | -2.77 | 4.57 |
